Most compounds without a hit are left out; they make up all but 4.7% or so of the library.
HepG2 tox – counter-screen for TGF-b inhibitors: cytotoxicity in HepG2 cells | HepG2 CAGA-GFP viability, ATP luminescence, 18 h | Potency, µM (series often up to 46.1 µM), inactives show top-dose activity change, negative = cytotoxicity, most hits filed as cytotoxic | 410,000 tested, 0.76% active | AID 588856; also: potency is read from the fitted curve at half-maximal effect
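HepG2 CAGA-GFP cells (1000/well, DMEM with 1% FBS) received compound, then TGF-beta at 500 pg/mL final, and were incubated 18 hours at 37 degrees C. Viability was read by CellTiter-Glo luminescence. Media-only wells were set as complete cell-killing and DMSO as no toxicity.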
ATXN viability – reduces viability in counter-screen for ATXN expression inhibitors | S2 cells (HEK-293 line with an ATXN2-luciferase reporter) viability, CellTiter-Fluor protease fluorescence, 24 h | Potency, µM (titrated, usually from 56.7 µM), hits mostly cytotoxic | 400,000 tested, 0.49% active; also: potency is read from the fitted curve at half-maximal effect; nearly all actives have a fitted effect of over 40% in size
TGFb SMAD3 inh – blocks TGF-b signaling; Potency, µM (titrated, usually from 46.1 µM), without a hit: at the highest dose activity, negative = inhibition, usual class: inhibitors; HepG2 CAGA-GFP TGF-b/SMAD3 reporter, GFP fluorescence, 18 h; TGF-beta stimulated, 500 pg/mL final; 410,000 tested, 1.2% active; also: potency is read from the fitted curve at half-maximal effect; % is scaled to controls: 0 for no effect and ±100 for the full control effect; nearly all actives have a fitted effect of over 65% in size
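Per well, imaged GFP fluorescence of HEPG2 CAGA-GFP cells gives the signal; cells get compound, then TGF-beta (500 pg/mL final), 18 h at 37 degrees C; %Activity versus -TGF-beta and +DMSO controls.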
DRD3 agonist – D3 dopamine receptor (human) agonism; max activation, %; D3R DiscoveRx beta-arrestin cells, luminescence, 90 min; P35462; 410,000 tested, 0.58% active; AID 652048; in the data active = max activation above about 30%; also: 0% is about no effect
Target sequence (P35462 whole entry, looked up): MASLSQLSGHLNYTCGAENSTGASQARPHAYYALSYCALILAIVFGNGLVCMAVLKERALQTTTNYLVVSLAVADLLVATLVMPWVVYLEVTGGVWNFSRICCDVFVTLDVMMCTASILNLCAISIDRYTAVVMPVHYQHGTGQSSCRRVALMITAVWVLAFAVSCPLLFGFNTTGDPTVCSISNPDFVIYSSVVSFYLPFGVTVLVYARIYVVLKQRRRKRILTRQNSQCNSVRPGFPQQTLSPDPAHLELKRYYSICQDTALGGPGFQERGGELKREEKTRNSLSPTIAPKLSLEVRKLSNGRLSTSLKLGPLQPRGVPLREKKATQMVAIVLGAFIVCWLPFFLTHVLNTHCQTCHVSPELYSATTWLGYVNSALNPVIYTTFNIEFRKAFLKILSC
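Agonist-mode cell screen: cells plated at 1500/well and incubated overnight at 37 °C, then exposed to library compounds for 90 min at 37 °C. Detection reagent was added for 30–60 min at room temperature, and luminescence was read.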
DRD3 antagonist – blocks the human D3 dopamine receptor; max response, negative = inhibition, %; 360,000 tested, 2.5% active; P35462; AID 652054; D3R cells, DiscoveRx beta-arrestin luminescence, antagonist mode; active compounds read low; in the data active = max response below about -50%; inconclusive = no clear call, values can overlap the other calls; also: % is scaled to controls: 0 for no effect and ±100 for the full control effect
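Cells plated overnight at 1500 cells/well, then exposed to library compounds with dopamine controls for 90 minutes at 37 degrees C. DiscoveRx reagent added for 30–60 minutes at room temperature; luminescence read, quantitative HTS format.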
ATXN2 expr inh – inhibitors of ATXN2 expression; HEK-293 ATXN2-luciferase reporter, luminescence, 24 h; Potency, µM (highest dose often 57 µM), for the others: at the top dose activity change, negative = inhibition, actives largely listed as inhibitors; 360,000 tested, 0.72% active; also: potency is read from the fitted curve at half-maximal effect; % is scaled to controls: 0 for no effect and ±100 for the full control effect; nearly all actives have a fitted effect of over 55% in size
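ATXN2-luciferase reporter cells (luciferase flanked by upstream and downstream ATXN2 gene portions) were treated 24 h at 37 °C with compounds at up to 57 uM. SteadyGlo luminescence gave expression; GF-AFC fluorescence gave viability.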
Starred values were filed as active, the others as inactive. Unless noted, calls follow the shape of the dose curve; as a rule, active = well fitted curve in the direction sought with a large enough effect; inconclusive = small, poorly fitted or top-dose-only effect, or another doubt; inactive = no such curve, though single readings can be large; an effect the other way counts as inactive or inconclusive.

Results for Cc1c(Cl)cccc1-n1c(SCC(=O)NCc2ccccc2)nc2n[nH]c(C)c2c1=N ?
HepG2 tox: -60.2%; TGFb SMAD3 inh: 11.2µM*; DRD3 agonist: -19.8

Results for Cc1ccc(Cl)cc1NC(=O)COC(=O)CN1C(=O)C2CCCCC2C1=O (stereo unspecified) ?
HepG2 tox: 7.2%; ATXN viability: inactive; TGFb SMAD3 inh: -1.3%; DRD3 agonist: -1.9; DRD3 antagonist: 0.1; ATXN2 expr inh: -4.4%

How did CCCN1C2CCCC1CC(NC(=O)c1cccc(Cl)c1)C2 (stereo unspecified) do in these assays?
HepG2 tox: 4.0%; ATXN viability: inconclusive; TGFb SMAD3 inh: 0.7%; DRD3 agonist: -7.9; DRD3 antagonist: 4.2; ATXN2 expr inh: -10.9%

Results for O=C1CS/C(=N\N=C\c2ccco2)N1c1ccccc1 ?
HepG2 tox: 33.3%; ATXN viability: inactive; TGFb SMAD3 inh: -6.2%; DRD3 agonist: -0.2; DRD3 antagonist: 1.8; ATXN2 expr inh: 9.1%

What do the screens show for `Cc1cc(Nc2nc3ccccc3c3nnc(C)n23)ccc1Br`?
HepG2 tox: -17.0%; ATXN viability: inactive; TGFb SMAD3 inh: -14.1%; DRD3 agonist: 4.1; ATXN2 expr inh: -7.9%

Results for Cc1ccc(C)c(CN2C(=O)c3ccccc3S(=O)(=O)c3ccc(C(=O)NCCC4=CCCCC4)cc32)c1 ?
HepG2 tox: 2.9%; DRD3 agonist: -1.2

How did O=C(Nc1ccccc1)c1nn(-c2ccccc2)c(=O)cc1C(F)(F)F do in these assays?
HepG2 tox: 4.9%; ATXN viability: inactive; TGFb SMAD3 inh: -19.3%; DRD3 agonist: 3.0; DRD3 antagonist: -50.4*; ATXN2 expr inh: -24.2%

What do the screens show for `CC1=C[C@H](O)CC(C)(C)[C@H]1/C=C/C(C)=C/C=C/C(C)=C/C=C/C=C(C)/C=C/C=C(C)/C=C/C1=C(C)C[C@@H](O)CC1(C)C`?
DRD3 agonist: -0.5

Results for COc1ccc(/C=N/Nc2cc(C)nc3ccccc23)cc1 ?
HepG2 tox: -76.0%; ATXN viability: inconclusive; TGFb SMAD3 inh: inconclusive; DRD3 agonist: -7.5; DRD3 antagonist: -17.8; ATXN2 expr inh: inconclusive

How did COc1cccc(C(c2sc3nc(-c4ccco4)nn3c2O)N2CCC3(CC2)OCCO3)c1 (stereo unspecified) do in these assays?
HepG2 tox: 5.1%; ATXN viability: inactive; TGFb SMAD3 inh: 0.4%; DRD3 agonist: 2.3; ATXN2 expr inh: 14.1%

How did O=C(CCl)N(c1ccccc1)C1CCS(=O)(=O)C1 (stereo unspecified) do in these assays?
HepG2 tox: 12.6µM*; TGFb SMAD3 inh: inconclusive; DRD3 agonist: 12.8; DRD3 antagonist: 8.4; ATXN2 expr inh: inconclusive

What do the screens show for `N#CC1=C(N)OC2=C(C(=O)CCC2)C1c1ccc(OC(=O)N2CCOCC2)cc1` (stereo unspecified)?
HepG2 tox: -2.0%; ATXN viability: inactive; TGFb SMAD3 inh: -13.6%; DRD3 agonist: 0.1; DRD3 antagonist: -80.2*; ATXN2 expr inh: -2.5%

How did CCOc1ccc(-c2[nH]nc3c2C(c2cccnc2)C(C#N)=C(N)O3)cc1 (stereo unspecified) do in these assays?
HepG2 tox: -4.8%; ATXN viability: inactive; TGFb SMAD3 inh: 1.1%; DRD3 agonist: -1.3; DRD3 antagonist: -51.0*; ATXN2 expr inh: 3.5%

What do the screens show for `O=C(OCc1nnc(-c2ccccc2)o1)c1ccc(Cl)cc1`?
HepG2 tox: 6.0%; ATXN viability: inactive; TGFb SMAD3 inh: 2.1%; DRD3 agonist: 0.2; DRD3 antagonist: -15.9; ATXN2 expr inh: 4.7%

Results for CCN(CC)c1cc(C)c2cc(NC(=O)c3cc(OC)cc(OC)c3)ccc2n1 ?
HepG2 tox: -26.7%; TGFb SMAD3 inh: inconclusive; DRD3 agonist: 0.4; ATXN2 expr inh: 17.8µM*

How did CN(C)c1ccc(/C=C/c2sc3ccccc3[n+]2Cc2ccccc2)cc1 do in these assays?
HepG2 tox: -51.3%; TGFb SMAD3 inh: inconclusive

What do the screens show for `CCCCC(=O)NNC(=S)NC(=O)CCC`?
HepG2 tox: -40.4%; ATXN viability: inactive; TGFb SMAD3 inh: 5.2%; DRD3 agonist: 1.1; DRD3 antagonist: -58.1*; ATXN2 expr inh: -36.2%

Results for CC(C)Cn1nc(NC(=O)c2cccc(Cl)c2)c2cc3ccccc3nc21 ?
HepG2 tox: 12.9%; TGFb SMAD3 inh: 34.2%; DRD3 agonist: -9.0; ATXN2 expr inh: -16.2%

What do the screens show for `COc1ccc(C=Cc2cc(OC)c(OC)c(OC)c2)cc1O`?
ATXN2 expr inh: 0.3%

Results for CC(C)c1ccc(OCc2cccc(C(=O)N/N=C/c3cccnc3)c2)cc1 ?
HepG2 tox: -32.3%; ATXN viability: inactive; TGFb SMAD3 inh: -9.2%; DRD3 agonist: 5.9; DRD3 antagonist: 10.8; ATXN2 expr inh: 10.6µM*

How did COc1cc(C(=O)NC(c2ccc(Cl)cc2)c2cc(Cl)c3cccnc3c2O)cc(OC)c1OC (stereo unspecified) do in these assays?
HepG2 tox: -17.0%; ATXN viability: inconclusive; TGFb SMAD3 inh: -8.3%; DRD3 agonist: 4.4; ATXN2 expr inh: inconclusive

What do the screens show for `Cn1c(/C=N/c2nc3ccccc3[nH]2)nc2ccccc21`?
HepG2 tox: -20.8%; ATXN viability: inactive; TGFb SMAD3 inh: inconclusive; DRD3 agonist: 5.2; DRD3 antagonist: 7.8; ATXN2 expr inh: -16.9%

Results for O=C(Nc1cc(S(=O)(=O)N2CCCCC2)ccc1Cl)c1ccccc1NS(=O)(=O)c1ccc(F)cc1 ?
HepG2 tox: -29.0%; ATXN viability: inconclusive; TGFb SMAD3 inh: 3.55µM*; DRD3 agonist: 1.5; DRD3 antagonist: 0.4; ATXN2 expr inh: inconclusive

How did CN1CCN(C2Cc3ccccc3Sc3cc(C(F)(F)F)ccc32)CC1 (stereo unspecified) do in these assays?
HepG2 tox: 20µM*; TGFb SMAD3 inh: inconclusive; DRD3 agonist: -17.6; DRD3 antagonist: -96.0*; ATXN2 expr inh: inconclusive

How did CCc1ccccc1-n1c(SCC(=O)Nc2ccc(C)cc2)nc2n[nH]c(C)c2c1=N do in these assays?
HepG2 tox: -42.0%; TGFb SMAD3 inh: 0.0%; DRD3 agonist: 1.1

What do the screens show for `CCCN(C)CCCOc1cc2nc(N3CCCN(C)CC3)nc(NC3CCN(C)CC3)c2cc1OC`?
HepG2 tox: -0.9%; TGFb SMAD3 inh: 14.1µM*

What do the screens show for `O=C(NC(c1ccc(-c2ccccc2)cc1)c1cnccn1)C1CCN(Cc2ccc(Oc3ccccc3)cc2)CC1` (stereo unspecified)?
HepG2 tox: -61.6%; ATXN viability: inconclusive; TGFb SMAD3 inh: inconclusive; DRD3 agonist: -20.2; DRD3 antagonist: -54.1*; ATXN2 expr inh: inconclusive
